Data as given in PubChem BioAssay (NCI).
This is part of a sample that, as a whole, favours compounds with a hit. Of some 83,000 tested, about 20% had one in any assay.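 Single-dose data. Exposure time 48 hours. Values below 10 considered active.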 The source made the active and inactive calls.

Assays:
Test in all cases: NCI-60 one-dose screen, 48 h (100 = growth as untreated, 0 = no growth, -100 = all killed)
Settings in all cases: 10 µM unless noted
NCI-H23 lung = tested on: NCI-H23 lung
NCI-H226 lung = tested on: NCI-H226 lung
NCI-H322M lung = tested on: NCI-H322M lung
HOP-62 NSCLC = tested on: HOP-62 NSCLC
NCI-H460 lung = tested on: NCI-H460 lung
HOP-92 NSCLC = tested on: HOP-92 NSCLC
NCI-H522 lung = tested on: NCI-H522 lung
A549/ATCC NSCLC = tested on: A549/ATCC NSCLC
786-0 renal = tested on: 786-0 renal
COLO 205 colon = tested on: COLO 205 colon
DU-145 prostate = tested on: DU-145 prostate
K-562 leukemia = tested on: K-562 leukemia
MALME-3M melanoma = tested on: MALME-3M melanoma
MDA-MB-231 breast = tested on: MDA-MB-231 breast
RXF 393 renal = tested on: RXF 393 renal
SF-268 CNS = tested on: SF-268 CNS
SF-295 CNS = tested on: SF-295 CNS
SF-539 CNS = tested on: SF-539 CNS
UACC-257 melanoma = tested on: UACC-257 melanoma
M14 melanoma = tested on: M14 melanoma

Measured: growth

CCOC(=O)c1cnc2c(N=Nc3ccc(OC)cc3)c(N)nn2c1N
inactive: NCI-H23 lung 98.8% | NCI-H226 lung 99.7% | NCI-H322M lung 97.9% | HOP-62 NSCLC 104% | NCI-H460 lung 103% | HOP-92 NSCLC 113% | NCI-H522 lung 86.8% | A549/ATCC NSCLC 95% | 786-0 renal 104% | COLO 205 colon 106% | DU-145 prostate 102% | K-562 leukemia 107% | MALME-3M melanoma 106% | MDA-MB-231 breast 101% | RXF 393 renal 113% | SF-268 CNS 94.2% | SF-295 CNS 102% | SF-539 CNS 110% | UACC-257 melanoma 103% | M14 melanoma 110%

COc1cc2nc3sc(C(=O)Nc4ccc(C(=O)OC(C)C)cc4)c(C(=O)Nc4ccc(Cl)cc4C)n3c(=O)c2cc1OC
inactive: NCI-H23 lung 72.1% | NCI-H226 lung 103% | NCI-H322M lung 68.5% | HOP-62 NSCLC 67.2% | NCI-H460 lung 22.7% | HOP-92 NSCLC 32.5% | NCI-H522 lung 98.7% | A549/ATCC NSCLC 52% | 786-0 renal 53.6% | COLO 205 colon 45.8% | DU-145 prostate 13.2% | K-562 leukemia 56.4% | MALME-3M melanoma 43.9% | MDA-MB-231 breast 86.9% | RXF 393 renal 83.8% | SF-268 CNS 64.5% | SF-295 CNS 42% | SF-539 CNS 104% | UACC-257 melanoma 118% | M14 melanoma 77.7%

CSc1nc(C)c([N+](=O)[O-])c(N)n1
inactive: NCI-H23 lung 101% | NCI-H226 lung 102% | NCI-H322M lung 93.7% | HOP-62 NSCLC 104% | NCI-H460 lung 104% | HOP-92 NSCLC 89.3% | NCI-H522 lung 77.2% | A549/ATCC NSCLC 76.2% | 786-0 renal 103% | COLO 205 colon 110% | DU-145 prostate 109% | K-562 leukemia 91% | MALME-3M melanoma 104% | MDA-MB-231 breast 96.5% | RXF 393 renal 114% | SF-268 CNS 105% | SF-295 CNS 109% | SF-539 CNS 104% | UACC-257 melanoma 84.7% | M14 melanoma 91.8%

Nc1[nH]c(=S)nc2oc(-c3ccccc3)c(-c3ccccc3)c12
inactive: NCI-H23 lung 94.5% | NCI-H226 lung 107% | NCI-H322M lung 105% | HOP-62 NSCLC 86.6% | NCI-H460 lung 113% | HOP-92 NSCLC 102% | NCI-H522 lung 94.8% | A549/ATCC NSCLC 98.1% | 786-0 renal 103% | COLO 205 colon 121% | DU-145 prostate 106% | K-562 leukemia 95.2% | MALME-3M melanoma 108% | MDA-MB-231 breast 103% | RXF 393 renal 93% | SF-268 CNS 95.9% | SF-295 CNS 96.1% | SF-539 CNS 98.6% | UACC-257 melanoma 102% | M14 melanoma 106%

CNC(=O)c1cc(Oc2ccc3c(c2)sc2nc(-c4ccc(OC)cc4)cn23)ccn1
active: NCI-H460 lung 6.83% | COLO 205 colon 0.159% | DU-145 prostate 8.28%
inactive: NCI-H23 lung 41.2% | NCI-H226 lung 61.6% | NCI-H322M lung 56.7% | HOP-62 NSCLC 19.4% | HOP-92 NSCLC 35% | NCI-H522 lung 38.1% | A549/ATCC NSCLC 15.9% | 786-0 renal 29.3% | K-562 leukemia 33.8% | MALME-3M melanoma 68.3% | MDA-MB-231 breast 62.2% | RXF 393 renal 45.7% | SF-268 CNS 80.1% | SF-295 CNS 14.1% | SF-539 CNS 83.6% | UACC-257 melanoma 46.5% | M14 melanoma 57.9%

C=C1C(=O)O[C@H]2[C@H]1CC/C(COC(=O)c1cc3cc(Cl)ccc3[nH]1)=C\CC[C@@]1(C)O[C@@H]21
active: NCI-H23 lung -64.9% | NCI-H226 lung -64.2% | HOP-62 NSCLC -63.6% | NCI-H460 lung 6.97% | HOP-92 NSCLC -80.3% | NCI-H522 lung -81.1% | A549/ATCC NSCLC -67.5% | 786-0 renal -90.5% | COLO 205 colon -77.6% | DU-145 prostate -96.1% | K-562 leukemia -21.1% | MALME-3M melanoma -76.9% | MDA-MB-231 breast -77.8% | RXF 393 renal -88.7% | SF-268 CNS -88.3% | SF-539 CNS -90.4% | UACC-257 melanoma -76.3% | M14 melanoma -56.9%
inactive: NCI-H322M lung 44.3% | SF-295 CNS 39.2%

O=C1c2ccccc2C(=O)c2c1cc1c(c2[N+](=O)[O-])OCO1
inactive: NCI-H226 lung 25.9% | NCI-H322M lung 46.9% | A549/ATCC NSCLC 49% | COLO 205 colon 48% | DU-145 prostate 17.8% | K-562 leukemia 10.5% | MALME-3M melanoma 85% | MDA-MB-231 breast 11.3% | SF-295 CNS 10.6% | SF-539 CNS 21.3% | UACC-257 melanoma 82.3% | M14 melanoma 73.5%
active: NCI-H23 lung 4.14% | HOP-62 NSCLC 3.82% | NCI-H460 lung 3.42% | HOP-92 NSCLC -3.71% | NCI-H522 lung -46.6% | 786-0 renal 2.64% | RXF 393 renal -63.5% | SF-268 CNS 5.31%

N=C(N)c1ccc(-c2ccc(-c3cc(Cl)cc(Cl)c3)s2)nc1
inactive: NCI-H23 lung 75.5% | NCI-H226 lung 93.7% | NCI-H322M lung 52.8% | HOP-62 NSCLC 86.5% | HOP-92 NSCLC 87.8% | NCI-H522 lung 34.1% | 786-0 renal 79.6% | MALME-3M melanoma 78.6% | MDA-MB-231 breast 61.1% | RXF 393 renal 90.3% | SF-268 CNS 88.4% | SF-295 CNS 57.1% | SF-539 CNS 57.2% | UACC-257 melanoma 106% | M14 melanoma 79.5%
active: NCI-H460 lung -60.3% | A549/ATCC NSCLC 0.133% | COLO 205 colon -38.4% | DU-145 prostate 1.39% | K-562 leukemia -4.72%

O=C(/C=C/c1ccc(Cl)cc1)c1cccc(OCCCOc2cccc(C(=O)/C=C/c3ccc(Cl)cc3)c2)c1
inactive: NCI-H23 lung 102% | NCI-H226 lung 104% | NCI-H322M lung 103% | HOP-62 NSCLC 107% | NCI-H460 lung 102% | HOP-92 NSCLC 120% | NCI-H522 lung 96.2% | A549/ATCC NSCLC 92.7% | 786-0 renal 102% | COLO 205 colon 113% | DU-145 prostate 113% | K-562 leukemia 88.8% | MALME-3M melanoma 109% | MDA-MB-231 breast 110% | RXF 393 renal 106% | SF-268 CNS 105% | SF-295 CNS 100% | SF-539 CNS 112% | UACC-257 melanoma 98.6% | M14 melanoma 98.6%

COc1ccc(CNc2c3ccccc3nc3ccccc23)c(OC)c1
inactive: NCI-H23 lung 34.9% | NCI-H226 lung 46.3% | NCI-H322M lung 40% | HOP-62 NSCLC 47.2% | NCI-H460 lung 16.6% | NCI-H522 lung 40.6% | A549/ATCC NSCLC 35.2% | 786-0 renal 39.1% | COLO 205 colon 24.6% | DU-145 prostate 49.4% | K-562 leukemia 13.2% | MALME-3M melanoma 67% | MDA-MB-231 breast 43.6% | RXF 393 renal 33.4% | SF-268 CNS 65.7% | SF-295 CNS 36.3% | SF-539 CNS 14.6% | UACC-257 melanoma 74.6% | M14 melanoma 43.8%
active: HOP-92 NSCLC -13.6%

COC1=C(C)C(=O)N2[C@@H]1[C@H](c1ccccc1)OC21C=CC(=O)C=C1
active: NCI-H23 lung 3.23% | NCI-H226 lung -25.9% | HOP-92 NSCLC -11.7% | NCI-H522 lung -69.3% | 786-0 renal -48.9% | COLO 205 colon -34.6% | DU-145 prostate 4.7% | K-562 leukemia 6.14% | MALME-3M melanoma -12.3% | RXF 393 renal -69.2% | SF-268 CNS 1.71% | SF-539 CNS -69% | UACC-257 melanoma -12.8% | M14 melanoma -43.8%
inactive: NCI-H322M lung 81.8% | HOP-62 NSCLC 28.7% | NCI-H460 lung 89.4% | A549/ATCC NSCLC 82.3% | MDA-MB-231 breast 11.9% | SF-295 CNS 90.3%

N#Cc1cccc(C2C3=C(COC3=O)N(CCO)c3cc4c(cc32)CCC4)c1 (stereo not given)
active: NCI-H460 lung 3.78% | NCI-H522 lung -3.91% | COLO 205 colon -26.1% | DU-145 prostate 3.87% | K-562 leukemia 8.48% | SF-295 CNS -7.01% | SF-539 CNS -10.1% | M14 melanoma 2.59%
inactive: NCI-H23 lung 23.3% | NCI-H226 lung 28.4% | NCI-H322M lung 34.2% | HOP-62 NSCLC 26.3% | HOP-92 NSCLC 43% | A549/ATCC NSCLC 12.3% | 786-0 renal 24% | MALME-3M melanoma 48.2% | MDA-MB-231 breast 32.4% | RXF 393 renal 35.5% | SF-268 CNS 30.4% | UACC-257 melanoma 69.4%

N=c1c(S(=O)(=O)c2ccccc2)cc2c(=O)n3ccccc3nc2n1CC1CCCO1 (stereo not given)
inactive: NCI-H23 lung 99.8% | NCI-H226 lung 103% | NCI-H322M lung 96.4% | HOP-62 NSCLC 95% | NCI-H460 lung 105% | HOP-92 NSCLC 94.5% | NCI-H522 lung 100% | A549/ATCC NSCLC 111% | 786-0 renal 103% | COLO 205 colon 113% | DU-145 prostate 110% | K-562 leukemia 113% | MALME-3M melanoma 118% | MDA-MB-231 breast 97.9% | RXF 393 renal 113% | SF-268 CNS 100% | SF-295 CNS 112% | SF-539 CNS 95.6% | UACC-257 melanoma 109% | M14 melanoma 104%

COc1cc(OC)cc(-c2ccc(-c3ccc(C(=N)N)o3)o2)c1
active: NCI-H460 lung 6.91% | COLO 205 colon -61.5% | K-562 leukemia 4.64% | MDA-MB-231 breast 0.981%
inactive: NCI-H23 lung 76.6% | NCI-H226 lung 84.8% | NCI-H322M lung 71.2% | HOP-62 NSCLC 81.4% | HOP-92 NSCLC 69.2% | NCI-H522 lung 57.6% | A549/ATCC NSCLC 47.1% | 786-0 renal 69% | DU-145 prostate 60.2% | MALME-3M melanoma 71.3% | RXF 393 renal 58.2% | SF-268 CNS 62.6% | SF-295 CNS 86.3% | SF-539 CNS 73.1% | UACC-257 melanoma 45.4% | M14 melanoma 25.1%

c1ccc2c(c1)CCCc1nnc3nc4ccccc4n3c1-2
active: HOP-92 NSCLC -2.09%
inactive: NCI-H23 lung 46.7% | NCI-H226 lung 51.2% | NCI-H322M lung 48.2% | HOP-62 NSCLC 34.8% | NCI-H460 lung 25.8% | NCI-H522 lung 55.6% | A549/ATCC NSCLC 29.9% | 786-0 renal 34.2% | COLO 205 colon 12% | DU-145 prostate 39.9% | K-562 leukemia 31.4% | MALME-3M melanoma 53.5% | MDA-MB-231 breast 38.5% | RXF 393 renal 46.7% | SF-268 CNS 44.5% | SF-295 CNS 30.7% | SF-539 CNS 69.5% | UACC-257 melanoma 37.6% | M14 melanoma 28.3%
